An excerpt weighted towards active compounds, which were near 18% of everything screened.
TDP1 block – blocks human tyrosyl-DNA phosphodiesterase 1 | Q9NUW8 | recombinant TDP1, AlphaScreen DNA substrate cleavage | Potency, µM (highest dose often 130 µM), for the others: at the highest dose activity change, negative = inhibition, actives largely listed as inhibitors | hit rate 0.28% among 350,000 | AID 485290; further: nearly all actives have a fitted effect of over 40% in size
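E. coli-derived human Tdp1, 1 nM final. Cpd preinc 15 min RT; substrate 15 nM final, 5 min RT; AS bead mix 10 ug/ml final, 10 min RT. Signal loss = tyrosine-FITC cleavage. No-enzyme wells = max signal.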
GCN5L2 inh – GCN5L2 (KAT2A) acetyltransferase inhibition. GCN5L2 HAT assay, ThioGlo1 CoA-SH fluorescence. Potency, µM (doses to about 58.9 µM), without a hit: at the highest dose activity change, negative = inhibition, most hits filed as inhibitors. hit rate 0.21% among 390,000. AID 504327
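Titration-based screen in which CoA formation is detected via maleimide probe ThioGlo1 (50uM) turning fluorescent on thiol reaction; substrates H3(1-25) 75uM and acetyl-CoA 70uM, GCN5L2 20nM, 20 min incubation at room temperature.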
VDR inh – blocks the human vitamin D receptor. P11473. VDR-SRC2-3 peptide fluorescence polarization, 2 h. Potency, µM, without a hit: max response, negative = inhibition, hits mostly inhibitors. hit rate 0.93% among 400,000. AID 504847
Target sequence (P11473 whole entry, looked up): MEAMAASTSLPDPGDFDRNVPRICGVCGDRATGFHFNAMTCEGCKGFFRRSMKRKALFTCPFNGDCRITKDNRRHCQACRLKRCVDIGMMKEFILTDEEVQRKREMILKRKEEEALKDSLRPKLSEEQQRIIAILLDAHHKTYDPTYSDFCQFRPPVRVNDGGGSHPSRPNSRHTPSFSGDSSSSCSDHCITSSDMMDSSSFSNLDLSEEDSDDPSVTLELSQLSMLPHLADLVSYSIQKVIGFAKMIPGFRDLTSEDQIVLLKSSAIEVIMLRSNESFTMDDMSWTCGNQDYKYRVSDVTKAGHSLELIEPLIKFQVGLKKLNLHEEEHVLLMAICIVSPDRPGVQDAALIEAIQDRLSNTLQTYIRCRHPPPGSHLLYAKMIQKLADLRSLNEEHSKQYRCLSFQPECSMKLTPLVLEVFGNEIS
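Fluorescence polarization assay of small-molecule disruption of VDR binding to coregulator peptide SRC2-3. Compounds and controls pin-transferred, then read after 2 h incubation at ambient room temperature.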
TDP1 cell noCPT – qHTS for Inhibitors of human tyrosyl-DNA phosphodiesterase 1 (TDP1): qHTS in cells in absence of CPT | DT40 Tdp1-/- hTDP1 cells, no CPT, ATP luminescence, 48 h | Potency, µM (doses to about 46.2 µM), without a hit: top-dose activity change, negative = growth inhibition, hits mostly inhibitors | hit rate 15% among 420,000; further: nearly all actives have a fitted effect of over 55% in size
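Growth kinetics read by CellTiter-Glo luminescence after ≥48 hr at 37 °C. Cells: DT40 Tdp1-/- stably carrying human TDP1, 400 per well, compound exposure in the absence of CPT (DMSO vehicle).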
DT40 TDP1 CPT – DT40-hTDP1 cell growth loss with CPT; chicken DT40 Tdp1-/-;hTDP1 cells + 20 nM CPT, ATP luminescence, 48 h; Potency, µM (doses to about 46.2 µM), inactives show at the highest dose activity change, negative = growth inhibition, hits mostly inhibitors; hit rate 12% among 420,000; AID 686979; further: nearly all actives have a fitted effect of over 55% in size
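Cell growth measured by CellTiter-Glo luminescence after a minimum 48 h, 37 C compound exposure with 20 nM CPT in Tdp1-knockout DT40 cells stably expressing hTDP1, seeded 400/well; qHTS titration format.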
PLK1 PBD block – PLK1 (human) polo-box domain binding inhibition; P53350; Plk1 PBD binding of FITC phosphopeptide, fluorescence polarization; Potency, µM, inactives show max response, negative = inhibition, hits mostly inhibitors; hit rate 2.8% among 360,000; AID 720504; further: series mostly up to about 57 µM; nearly all actives have a fitted effect of over 65% in size
* = called active by the depositor; ! = not confirmed by another sample; [ ] = dose if it differs, or a comment. The call rests on the fitted dose curve; in most records, active means well fitted curve in the direction sought with a large enough effect; inconclusive means small, poorly fitted or top-dose-only effect, or another doubt; inactive means no such curve, though single readings can be large; an effect the other way counts as inactive or inconclusive. On the % scale 0 is the no-effect control and ±100 the full control effect; potency means the concentration at half of the fitted maximal effect.

`CC[C@H]1C2=C3C(CC[C@H]4C(OCc5ccc(F)cc5C(F)(F)F)OC[C@](C)([C@@H]34)N(C(=O)OC(C)(C)C)C2)C(COC(C)=O)C1COC(C)=O` (stereo not given in full) gave TDP1 block 6.3%.
`COc1ccc(Br)cc1CNC(=O)c1ccc2c(c1)N(C)CCS2` gave GCN5L2 inh -23.7%, VDR inh -20.5%, TDP1 cell noCPT inconclusive, DT40 TDP1 CPT 23.1µM* and PLK1 PBD block -7.1%.
For COC(=O)[C@]1(Cc2ccccc2)N[C@H](CN(C)C(=O)Nc2ccc(Cl)cc2)[C@@H]2C(=O)N(Cc3ccccc3)C(=O)[C@@H]21 the results were TDP1 block 1.3%, GCN5L2 inh -4.4%, VDR inh 0.4%, TDP1 cell noCPT inconclusive, DT40 TDP1 CPT 20.6µM* and PLK1 PBD block -8.6%.
`CC(C)CNC(=O)c1cccc(NC(=O)C(C)Oc2ccccc2)c1` (stereo not given) gave TDP1 block -2.7%, GCN5L2 inh -13.8%, VDR inh 3.5%, TDP1 cell noCPT inconclusive, DT40 TDP1 CPT -24.7% and PLK1 PBD block 26.7µM*.
CC(C)Cc1nc(N2CCOCC2)c(C#N)c2c1COC(C)(C)C2 was read as TDP1 block 6.3%, GCN5L2 inh -2.3%, VDR inh 13.8%, TDP1 cell noCPT inconclusive, DT40 TDP1 CPT -14.4% and PLK1 PBD block -2.5%.
O=C(Sc1nnc(-c2ccccc2)o1)N1c2ccccc2Sc2ccccc21 was read as TDP1 block 15.2%[56.1 µM], GCN5L2 inh -5.1%, VDR inh 9.0%, TDP1 cell noCPT 18.4µM*, DT40 TDP1 CPT 20.6µM* and PLK1 PBD block 67µM*.
CCOC(=O)c1c(CSC(=N)N)n(C)c2cc(Br)c(OC(C)=O)cc12 was read as GCN5L2 inh -2.2%, VDR inh 3.1%, TDP1 cell noCPT 16.4µM*, DT40 TDP1 CPT 16.4µM* and PLK1 PBD block -7.1%.
For Cc1nc(SCc2cccc(C(=O)O)c2)nc2c1CCCC2 the results were TDP1 block -7.6%, GCN5L2 inh 4.2%, VDR inh -4.7%, TDP1 cell noCPT -3.9%, DT40 TDP1 CPT 7.4% and PLK1 PBD block 26.7µM*.
`CCCNC(=O)N[C@H]1C=C[C@H](CC(=O)NC2CCCCC2)O[C@@H]1CO` gave TDP1 cell noCPT inconclusive, DT40 TDP1 CPT 5.1% and PLK1 PBD block -14.6%.
For COc1ccccc1NC(=O)C1=C(C)Nc2nnnn2C1c1cccc(C)c1 (stereo not given) the results were TDP1 block 4.9%, GCN5L2 inh -0.3%, VDR inh -1.9%, TDP1 cell noCPT inconclusive, DT40 TDP1 CPT inconclusive and PLK1 PBD block -2.0%.
`CCn1c2ccc(F)cc2c2nnc(SCCN3CCCCC3)nc21` gave TDP1 block 0.0%, GCN5L2 inh -1.4%, VDR inh 2.6%, TDP1 cell noCPT 16.4µM*!, DT40 TDP1 CPT inconclusive and PLK1 PBD block -23.3%.
For O=C(NCc1ccccc1)c1cccc(COc2ccccc2Cl)c1 the results were TDP1 block -5.9%, GCN5L2 inh -2.3%, VDR inh 4.9%, TDP1 cell noCPT -24.3%, DT40 TDP1 CPT -14.7% and PLK1 PBD block 3.1%.
Screening Cc1cc(C(=O)COC(=O)c2cccc(S(=O)(=O)N(C)C)c2)c(C)n1CC1CCCO1 (stereo not given) returned TDP1 block 4.5%, GCN5L2 inh -7.4%, VDR inh -24.0%, TDP1 cell noCPT inconclusive, DT40 TDP1 CPT 16.4µM* and PLK1 PBD block 3.4%.
For COc1ccc(C(=O)C[C@@H]2OC[C@H](C(C)C)N2S(=O)(=O)c2ccc(C)cc2)cc1OC the results were TDP1 cell noCPT inconclusive, DT40 TDP1 CPT inconclusive and PLK1 PBD block 6.9%.

Screening data deposited in PubChem BioAssay by National Center for Advancing Translational Sciences (NCATS).
